# Unmarked numbers belong to inactive results. Inconclusive results are not listed. Where a call stands in place of a potency, no number is given. The source made the active and inactive calls. Unless noted, calls follow the shape of the full dose curve.
# Legend:
# [1] = qHTS assay to identify small molecule agonists of the sonic hedgehog signaling (Shh) pathway (AID 1259368); also: nearly all actives have a fitted effect of over 15% in size; also: potency is read from the fitted curve at half-maximal effect
# In short: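 Luminescence was read after 30 min at room temperature with luciferase reagent. Before that, 3T3Gli1-Luc cells (NIH/3T3 clone, stable Gli1-Luc reporter; 2,000/well) were exposed to compounds for 24 hr at 37C, 5% CO2, compounds being added 4 hr post-plating.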
# [2] = qHTS assay to identify small molecule antagonists of the sonic hedgehog signaling (Shh) pathway (AID 1259369); also: nearly all actives have a fitted effect of over 45% in size; also: potency is read from the fitted curve at half-maximal effect
# In short: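 Antagonist mode: compound added to 3T3 Gli1-Luc cells followed by conditioned-medium stimulation, 24 h at 37 C, 5% CO2. Inhibition taken as loss of Gli1-driven luciferase luminescence.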
# [3] = molecular target: Estrogen receptor beta (Homo sapiens) (UniProt Q92731); test: qHTS assay to identify small molecule antagonists of the estrogen receptor beta (ER-beta) signaling pathway (AID 1259378; active = well fitted inhibition curve with a large enough effect in the signal ratio in the repeat runs, not every such curve was filed as active; the % refers to the signal ratio; also: potency is read from the fitted curve at half-maximal effect)
# Sequence of Estrogen receptor beta (Homo sapiens) (Q92731 whole entry, looked up): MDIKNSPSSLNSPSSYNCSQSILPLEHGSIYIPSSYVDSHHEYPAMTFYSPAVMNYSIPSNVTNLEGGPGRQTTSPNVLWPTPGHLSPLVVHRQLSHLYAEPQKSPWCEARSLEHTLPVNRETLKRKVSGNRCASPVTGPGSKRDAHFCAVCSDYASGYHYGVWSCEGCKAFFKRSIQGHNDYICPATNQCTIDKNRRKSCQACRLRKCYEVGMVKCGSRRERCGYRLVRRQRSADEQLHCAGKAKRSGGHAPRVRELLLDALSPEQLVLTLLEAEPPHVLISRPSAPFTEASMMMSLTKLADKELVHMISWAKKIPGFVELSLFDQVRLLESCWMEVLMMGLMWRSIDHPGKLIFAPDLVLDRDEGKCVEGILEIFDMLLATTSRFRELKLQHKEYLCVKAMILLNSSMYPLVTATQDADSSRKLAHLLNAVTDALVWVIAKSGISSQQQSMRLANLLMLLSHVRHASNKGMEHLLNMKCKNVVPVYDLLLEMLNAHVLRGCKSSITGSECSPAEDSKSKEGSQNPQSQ
# In short: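 Antagonist mode: compounds added to beta-lactamase reporter HEK293T ER-beta-UAS cells stimulated with E2 (1nM final), 16 hr at 37C. LiveBLAzer B/G FRET substrate, 2 hours room temperature, fluorescence read-out.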
# [4] = qHTS assay to identify small molecule agonists of the estrogen receptor beta (ER-beta) signaling pathway - cell viability counter screen (AID 1259380; active = well fitted curve in the direction sought with a large enough effect in the repeat runs; an effect the other way counts as inactive or inconclusive; also: nearly all actives have a fitted effect of over 30% in size; also: potency is read from the fitted curve at half-maximal effect)
# In short: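 Cell viability counter screen: CellTiter-Glo luminescence (30 min, room temperature) measured in the same wells as the beta-lactamase readout, after 16 hr compound exposure at 37C of ER-beta-bla HEK293T cells in 2% charcoal-stripped FBS medium.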
# [5] = molecular target: Estrogen receptor (Homo sapiens) (UniProt P03372); test: qHTS assay to identify small molecule agonists of the estrogen receptor alpha (ER-alpha) signaling pathway in the presence of an antagonist (AID 1259383); also: nearly all actives have a fitted effect of over 15% in size; also: potency is read from the fitted curve at half-maximal effect; as to activation: top concentration of the series differs between compounds
# Sequence of Estrogen receptor (Homo sapiens) (P03372 whole entry, looked up): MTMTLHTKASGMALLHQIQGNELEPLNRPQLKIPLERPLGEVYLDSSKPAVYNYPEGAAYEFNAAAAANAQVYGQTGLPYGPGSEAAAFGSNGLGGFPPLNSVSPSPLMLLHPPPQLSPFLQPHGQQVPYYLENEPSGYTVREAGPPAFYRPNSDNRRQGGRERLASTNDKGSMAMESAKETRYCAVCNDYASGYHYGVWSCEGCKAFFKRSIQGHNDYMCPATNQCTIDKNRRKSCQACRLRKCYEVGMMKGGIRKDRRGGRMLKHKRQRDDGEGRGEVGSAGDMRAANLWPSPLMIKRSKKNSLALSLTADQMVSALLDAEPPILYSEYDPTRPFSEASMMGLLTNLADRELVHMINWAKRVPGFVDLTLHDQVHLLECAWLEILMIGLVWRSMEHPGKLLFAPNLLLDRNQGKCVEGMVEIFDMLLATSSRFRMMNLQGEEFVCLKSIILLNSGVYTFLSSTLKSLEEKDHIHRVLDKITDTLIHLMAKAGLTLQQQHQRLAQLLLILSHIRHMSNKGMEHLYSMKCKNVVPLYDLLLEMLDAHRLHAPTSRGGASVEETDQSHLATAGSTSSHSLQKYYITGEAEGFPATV
# In short: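 Agonist-mode confirmation run in the presence of 10.0nM (final) ICI-182,780 antagonist. The reporter was ERE-driven luciferase in VM7Luc4E2 cells, grown in charcoal-stripped serum. Cells were exposed to 15-concentration compound series for 22hr, then ONE-Glo luminescence was read.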
# [6] = qHTS assay to identify small molecule agonists or antagonists of the thyroid stimulating hormone receptor (TSHR) signaling pathway - wild type cell line counter screen (AID 1259384)
# In short: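 Counter screen in untransfected Hek293: compounds (15-point titration, triplicate) plus phosphodiesterase inhibitor Ro20-1724 added after 18 h plating; 30 min RT. Intracellular cAMP via competitive d2/cryptate immunoassay, 1 h incubation.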
# [7] = molecular target: Thyrotropin receptor (Homo sapiens) (UniProt P16473); test: qHTS assay to identify small molecule antagonists of the thyroid stimulating hormone receptor (TSHR) signaling pathway (AID 1259385); also: nearly all actives have a fitted effect of over 20% in size
# Sequence of Thyrotropin receptor (Homo sapiens) (P16473 whole entry, looked up): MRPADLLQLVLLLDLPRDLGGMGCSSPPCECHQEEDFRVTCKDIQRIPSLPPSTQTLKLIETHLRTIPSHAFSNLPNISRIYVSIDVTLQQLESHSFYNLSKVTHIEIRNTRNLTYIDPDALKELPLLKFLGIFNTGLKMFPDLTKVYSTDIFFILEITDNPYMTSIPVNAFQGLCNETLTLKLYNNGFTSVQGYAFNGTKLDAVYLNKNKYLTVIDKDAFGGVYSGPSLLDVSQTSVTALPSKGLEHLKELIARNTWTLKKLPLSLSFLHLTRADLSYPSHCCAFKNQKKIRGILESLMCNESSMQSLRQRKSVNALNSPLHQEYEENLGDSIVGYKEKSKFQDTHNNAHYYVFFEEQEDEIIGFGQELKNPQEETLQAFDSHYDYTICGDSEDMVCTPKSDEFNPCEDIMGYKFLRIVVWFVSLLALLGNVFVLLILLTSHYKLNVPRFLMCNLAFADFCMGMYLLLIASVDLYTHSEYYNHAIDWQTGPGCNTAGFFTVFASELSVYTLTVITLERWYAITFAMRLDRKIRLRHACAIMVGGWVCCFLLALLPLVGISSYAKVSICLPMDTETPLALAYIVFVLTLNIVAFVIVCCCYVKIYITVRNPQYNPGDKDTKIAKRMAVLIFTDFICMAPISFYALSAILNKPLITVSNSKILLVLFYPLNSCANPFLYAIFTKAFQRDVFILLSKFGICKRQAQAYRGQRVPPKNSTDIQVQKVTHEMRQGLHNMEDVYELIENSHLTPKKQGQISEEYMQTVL
# In short: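 Antagonist mode: compound-treated TSHR-expressing HEK293 cells were stimulated with 1.5 ng/mL TSH (final) in presence of Ro20-1724 for 30 min at RT. HTRF cAMP detection after 1 h; each compound tested at 15 concentrations, triplicate.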
# [8] = qHTS assay to identify small molecule agonists of the estrogen receptor alpha (ER-alpha) signaling pathway in the presence of an antagonist - cell viability counter screen (AID 1259386; active = well fitted curve in the direction sought with a large enough effect in the repeat runs; an effect the other way counts as inactive or inconclusive; also: series mostly up to about 92 µM; nearly all actives have a fitted effect of over 30% in size)
# In short: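 Compounds tested at 15 concentrations for 22 h at 37C alongside 10.0nM (final) ICI-182,780 antagonist, in VM7Luc4E2 cells grown in phenol red-free, charcoal-stripped medium. Viability read by CellTiter-Fluor fluorescence after 1 h reagent incubation.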
# [9] = molecular target: Progesterone receptor (Homo sapiens) (UniProt P06401); test: qHTS assay to identify small molecule agonists of the progesterone receptor (PR) signaling pathway (AID 1346784); also: nearly all actives have a fitted effect of over 30% in size
# Sequence of Progesterone receptor (Homo sapiens) (P06401 whole entry, looked up): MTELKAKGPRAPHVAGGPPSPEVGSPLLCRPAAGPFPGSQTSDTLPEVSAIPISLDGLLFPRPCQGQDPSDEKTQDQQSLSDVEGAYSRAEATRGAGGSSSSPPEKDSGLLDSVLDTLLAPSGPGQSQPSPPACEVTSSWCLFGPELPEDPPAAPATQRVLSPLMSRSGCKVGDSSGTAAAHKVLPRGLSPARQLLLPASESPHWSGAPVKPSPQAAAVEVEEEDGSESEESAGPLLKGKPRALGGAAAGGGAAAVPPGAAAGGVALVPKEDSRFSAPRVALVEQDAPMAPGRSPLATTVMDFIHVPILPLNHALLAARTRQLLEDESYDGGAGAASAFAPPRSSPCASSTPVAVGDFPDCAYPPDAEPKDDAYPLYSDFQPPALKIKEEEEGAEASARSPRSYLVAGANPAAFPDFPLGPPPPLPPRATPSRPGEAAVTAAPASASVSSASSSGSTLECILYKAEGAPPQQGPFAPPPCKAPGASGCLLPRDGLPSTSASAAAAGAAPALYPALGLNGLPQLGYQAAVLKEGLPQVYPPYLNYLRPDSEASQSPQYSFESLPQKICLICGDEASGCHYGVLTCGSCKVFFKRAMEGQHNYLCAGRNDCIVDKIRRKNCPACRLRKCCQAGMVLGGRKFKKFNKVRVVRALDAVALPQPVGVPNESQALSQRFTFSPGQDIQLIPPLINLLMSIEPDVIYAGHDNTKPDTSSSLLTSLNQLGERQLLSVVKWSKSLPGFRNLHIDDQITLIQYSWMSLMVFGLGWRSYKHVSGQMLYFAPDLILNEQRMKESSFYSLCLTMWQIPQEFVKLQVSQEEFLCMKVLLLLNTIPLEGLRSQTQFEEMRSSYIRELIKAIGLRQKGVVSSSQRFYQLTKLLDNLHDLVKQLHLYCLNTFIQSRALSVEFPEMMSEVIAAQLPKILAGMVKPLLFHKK
# In short: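 Beta-lactamase reporter read-out: after 16 hr compound treatment at 37C and a further 2 hr at room temperature with LiveBLAzer B/G FRET substrate, fluorescence was measured in PR-UAS-bla HEK 293T cells grown in 2% charcoal-stripped serum.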
# [10] = molecular target: Progesterone receptor (Homo sapiens) (UniProt P06401); test: qHTS assay to identify small molecule antagonists of the progesterone receptor (PR) signaling pathway (AID 1346795; active = well fitted inhibition curve with a large enough effect in the signal ratio in the repeat runs, not every such curve was filed as active; the % refers to the signal ratio; also: potency is read from the fitted curve at half-maximal effect)
# In short: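 Read-out is fluorescence from the LiveBLAzer B/G FRET substrate, cleaved by a UAS-controlled beta-lactamase in PR-UAS-bla HEK293T cells after 16 hr exposure to compound plus 1 nM promegestone (final), followed by 2 hr at room temperature.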
# [11] = qHTS assay to identify small molecule antagonists of the progesterone receptor (PR) signaling pathway - cell viability counter screen (AID 1346798; active = well fitted curve in the direction sought with a large enough effect in the repeat runs; an effect the other way counts as inactive or inconclusive; also: nearly all actives have a fitted effect of over 50% in size; also: potency is read from the fitted curve at half-maximal effect)
# In short: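 HEK293T PR-UAS-bla, 2% charcoal-stripped FBS; 4 hr pre-plate; cpd + R5020, 16 h 37C; LiveBLAzer read first; then CellTiter-Glo 30 min RT, luminescence.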
# [12] = qHTS assay to identify small molecule agonists of the progesterone receptor (PR) signaling pathway - cell viability counter screen (AID 1346799); also: nearly all actives have a fitted effect of over 45% in size; also: potency is read from the fitted curve at half-maximal effect
# In short: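 Luminescence from CellTiter-Glo, added after the beta-lactamase FRET read in the same wells, gave cytotoxicity in PR-UAS-bla HEK293T cells treated with compounds for 16 hr at 37C.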
# [13] = qHTS assay to identify small molecule antagonists of the TGF-beta/Smad signaling pathway - cell viability counter screen (AID 1346824; active = well fitted curve in the direction sought with a large enough effect in the repeat runs; an effect the other way counts as inactive or inconclusive; also: nearly all actives have a fitted effect of over 50% in size)
# In short: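 Cytotoxicity counter-screen run in the same wells as the beta-lactamase Smad reporter read: CellTiter-Glo luminescence after 30 min at room temperature. HEK 293T SBE-bla cells had 5 hr compound exposure at 37 C with TGF-beta1 (0.25 ng/mL stock).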
# [14] = qHTS assay to identify small molecule agonists of the TGF-beta/Smad signaling pathway - cell viability counter screen (AID 1346829; active = well fitted curve in the direction sought with a large enough effect in the repeat runs; an effect the other way counts as inactive or inconclusive; also: top concentration of the series differs between compounds; nearly all actives have a fitted effect of over 45% in size)
# In short: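 SBE-bla HEK 293T cells plated overnight, compound exposure 5 hr at 37 C. Viability read in the same wells by CellTiter-Glo luminescence after 30 min at room temperature, following the beta-lactamase read.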
# [15] = qHTS assay to identify small molecule agonists of the TGF-beta/Smad signaling pathway (AID 1346859; active = well fitted activation curve with a large enough effect in the signal ratio in the repeat runs, not every such curve was filed as active; the % refers to the signal ratio; also: series mostly up to about 77 µM)
# In short: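 SBE-bla HEK 293T, 4,000 cells/well, plated o/n; cpd in DMSO, 5 hr, 37 C/5% CO2; B/G FRET substrate 2 hr RT; ex 405, em 460/530 nm.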
# [16] = molecular target: Thyrotropin-releasing hormone receptor (Homo sapiens) (UniProt P34981); test: qHTS assay to identify small molecule antagonists of the thyrotropin-releasing hormone receptor (TRHR) signaling pathway (AID 1346877; active = well fitted inhibition curve with a large enough effect in the repeat runs, not every such curve was filed as active; also: series mostly up to about 51 µM)
# Sequence of Thyrotropin-releasing hormone receptor (Homo sapiens) (P34981 whole entry, looked up): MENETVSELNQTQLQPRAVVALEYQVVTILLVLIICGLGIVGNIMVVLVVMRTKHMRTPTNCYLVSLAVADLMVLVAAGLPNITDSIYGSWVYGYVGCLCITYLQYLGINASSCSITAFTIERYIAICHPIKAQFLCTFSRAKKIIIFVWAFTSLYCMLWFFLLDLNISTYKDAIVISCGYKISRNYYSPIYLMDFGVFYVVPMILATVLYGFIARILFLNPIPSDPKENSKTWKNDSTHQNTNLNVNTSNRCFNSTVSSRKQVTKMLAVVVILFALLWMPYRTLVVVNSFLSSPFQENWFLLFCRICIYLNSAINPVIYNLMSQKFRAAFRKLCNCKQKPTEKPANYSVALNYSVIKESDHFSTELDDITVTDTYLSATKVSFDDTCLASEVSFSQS
# In short: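 Antagonist mode: after a 5 min room-temperature compound exposure, cells were stimulated with 1 nM (final) TRH. Dye-loaded TRHR-HEK293 cells were used, and calcium-dependent fluorescence was followed for 3 min, with 15-point titrations run in triplicate.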
# [17] = qHTS assay to identify small molecule antagonists of the estrogen receptor beta (ER-beta) signaling pathway - cell viability counter screen (AID 1259382; active = well fitted curve in the direction sought with a large enough effect in the repeat runs; an effect the other way counts as inactive or inconclusive;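 also: HEK293T cells carrying ER-beta-UAS-bla reporter stimulated with estradiol; series mostly up to about 92 µM; nearly all actives have a fitted effect of over 55% in size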)
# In short: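 Cytotoxicity was measured in the same wells by CellTiter-Glo luminescence after 30 min at room temperature. Cells were ER-beta-bla HEK293T in charcoal-stripped serum, given compound together with 1 nM E2 and incubated 16 h at 37C.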
# [18] = qHTS assay to identify small molecule agonists of the androgen receptor (AR) signaling pathway in the presence of an antagonist - cell viability counter screen (AID 1259379; active = well fitted curve in the direction sought with a large enough effect in the repeat runs; an effect the other way counts as inactive or inconclusive;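 also: MDA-kb2 human breast cancer cells carrying an MMTV luciferase reporter; series mostly up to about 92 µM; nearly all actives have a fitted effect of over 25% in size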)
# In short: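 Cytotoxicity counter-screen run in the same wells as the nilutamide-challenged (3.0 µM final) AR agonist assay in MDA-kb2 cells. Compounds tested at 15 concentrations for 16 h, 37 °C without CO2; CellTiter-Fluor fluorescence read.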
# [19] = molecular target: Androgen receptor (Homo sapiens) (UniProt P10275); test: qHTS assay to identify small molecule agonists of the androgen receptor (AR) signaling pathway in the presence of an antagonist (AID 1259381); also: nearly all actives have a fitted effect of over 15% in size
# Sequence of Androgen receptor (Homo sapiens) (P10275 whole entry, looked up): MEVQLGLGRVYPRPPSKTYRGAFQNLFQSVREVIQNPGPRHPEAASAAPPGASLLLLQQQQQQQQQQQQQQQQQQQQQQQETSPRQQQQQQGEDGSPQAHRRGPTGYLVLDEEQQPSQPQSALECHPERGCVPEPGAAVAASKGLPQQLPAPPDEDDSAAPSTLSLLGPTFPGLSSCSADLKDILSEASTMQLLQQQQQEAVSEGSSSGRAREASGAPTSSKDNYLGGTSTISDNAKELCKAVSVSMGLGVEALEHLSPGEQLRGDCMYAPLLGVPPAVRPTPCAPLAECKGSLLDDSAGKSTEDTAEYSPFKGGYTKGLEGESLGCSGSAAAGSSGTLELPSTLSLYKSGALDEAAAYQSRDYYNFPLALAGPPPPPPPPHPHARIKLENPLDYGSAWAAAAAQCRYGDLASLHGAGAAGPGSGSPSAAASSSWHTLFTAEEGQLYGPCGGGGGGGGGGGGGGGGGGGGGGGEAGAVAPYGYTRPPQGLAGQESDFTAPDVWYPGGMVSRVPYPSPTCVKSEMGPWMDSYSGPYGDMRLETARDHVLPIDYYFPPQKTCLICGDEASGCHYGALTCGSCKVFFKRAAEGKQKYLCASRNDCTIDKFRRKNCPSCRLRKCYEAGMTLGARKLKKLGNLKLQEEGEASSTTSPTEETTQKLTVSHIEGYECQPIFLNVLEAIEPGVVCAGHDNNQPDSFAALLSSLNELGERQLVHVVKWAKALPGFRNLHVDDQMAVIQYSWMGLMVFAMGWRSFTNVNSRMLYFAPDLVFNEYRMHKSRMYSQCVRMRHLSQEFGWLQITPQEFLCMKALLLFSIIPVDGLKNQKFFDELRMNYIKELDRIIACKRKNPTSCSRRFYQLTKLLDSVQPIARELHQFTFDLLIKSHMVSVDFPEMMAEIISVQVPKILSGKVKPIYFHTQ
# In short: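 Agonist-mode confirmation run against 3.0 uM final nilutamide: compounds titrated at 15 concentrations onto MDA-kb2 MMTV-luciferase reporter cells. Luminescence measured with ONE-Glo following 16 hr incubation, 37C, 0% CO2.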
Compound,Potency [1],Potency [2],Potency [3],Potency [4],Potency [5],outcome [6],Potency [7],Potency [8],Potency [9],Potency [10],Potency [11],Potency [12],outcome [13],outcome [14],outcome [15],outcome [16],Potency [17],Potency [18],Potency [19]
Clc1nc2ccccc2nc1Cl,inactive,inactive,inactive,inactive,inactive,inactive,inactive,inactive,inactive,inactive,inactive,inactive,inactive,inactive,inactive,inactive,–,–,–
C=CC(C)CCC=C(C)C (configuration not stated),inactive,inactive,inactive,inactive,–,inactive,inactive,inactive,inactive,inactive,inactive,inactive,inactive,inactive,inactive,inactive,inactive,–,–
CC1=C(C)C(=O)C(CCCCC#CCCCC#CCO)=C(C)C1=O,inactive,inactive,21.1 µM (active),18.8 µM (active),inactive,inactive,inactive,–,inactive,–,–,–,inactive,inactive,inactive,inactive,–,–,–
O=C(Nc1ccc2c(c1)Cc1ccccc1-2)C(F)(F)F,inactive,inactive,inactive,inactive,–,inactive,–,inactive,inactive,4.33 µM (active),–,–,inactive,inactive,inactive,inactive,inactive,inactive,–
Cc1ccc(Cl)c(OCC(O)CNC(C)(C)C)c1 (configuration not stated),inactive,inactive,inactive,–,inactive,–,–,inactive,inactive,–,inactive,inactive,inactive,inactive,inactive,inactive,inactive,inactive,–
CC(=O)CC/C=C(\C)CC/C=C(\C)CC/C=C(\C)CCC=C(C)C,inactive,inactive,inactive,inactive,–,–,–,inactive,inactive,inactive,inactive,inactive,inactive,inactive,inactive,–,inactive,inactive,–
CCCCCCOC(=O)c1ccccc1,inactive,inactive,inactive,27.3 µM (active),inactive,inactive,inactive,inactive,inactive,–,15.4 µM (active),17.2 µM (active),inactive,inactive,inactive,inactive,–,inactive,–
C[Si](C)(C)O[Si](C)(C)O[Si](C)(C)C,inactive,inactive,inactive,–,–,inactive,–,inactive,–,–,inactive,inactive,inactive,inactive,inactive,inactive,inactive,inactive,–
CCc1ccc2c(c1)C(=O)c1ccccc1C2=O,6.86 µM (active),inactive,–,inactive,2.43 µM (active),inactive,inactive,inactive,inactive,–,inactive,inactive,inactive,inactive,inactive,inactive,inactive,inactive,–
O=C(O)c1c2ccccc2cc2ccccc12,inactive,inactive,inactive,inactive,inactive,inactive,–,inactive,inactive,–,–,inactive,inactive,inactive,inactive,inactive,inactive,–,–
CC(=O)Nc1ccccc1O,inactive,inactive,inactive,inactive,–,inactive,–,inactive,inactive,inactive,inactive,inactive,inactive,inactive,inactive,inactive,–,inactive,–
Nc1ccc(C(=O)Oc2ccccc2)c(O)c1,inactive,inactive,–,inactive,inactive,inactive,inactive,inactive,–,23.7 µM (active),inactive,inactive,inactive,inactive,inactive,inactive,inactive,inactive,–
CC(=O)c1cccnc1,inactive,inactive,inactive,–,inactive,–,–,inactive,inactive,inactive,inactive,inactive,inactive,inactive,inactive,–,–,inactive,–
CCCCCCCCNC,inactive,inactive,inactive,inactive,–,inactive,–,inactive,inactive,inactive,inactive,inactive,inactive,inactive,inactive,inactive,inactive,–,–
COc1ccnc2c1CCCCC2S(=O)c1nc2ccccc2[nH]1 (configuration not stated),inactive,inactive,inactive,–,inactive,inactive,inactive,inactive,inactive,inactive,inactive,inactive,inactive,inactive,inactive,inactive,inactive,inactive,–
CC(CCl)OC(C)CCl (configuration not stated),inactive,inactive,inactive,inactive,inactive,inactive,inactive,inactive,inactive,inactive,inactive,inactive,inactive,inactive,inactive,inactive,inactive,–,–
CCCC1CCCC(=O)O1 (configuration not stated),inactive,inactive,inactive,–,inactive,inactive,–,inactive,inactive,inactive,inactive,inactive,inactive,inactive,–,inactive,inactive,inactive,–
CC(C)CCCCCOC(=O)CS,inactive,inactive,–,inactive,inactive,inactive,inactive,inactive,inactive,–,inactive,inactive,inactive,inactive,inactive,inactive,inactive,inactive,–
O=C(OCCCCCOC(=O)c1ccccc1)c1ccccc1,inactive,inactive,–,inactive,inactive,inactive,inactive,inactive,inactive,inactive,inactive,inactive,inactive,inactive,inactive,inactive,inactive,inactive,–
CC(C)C/C=C(\C=O)c1ccccc1,inactive,inactive,–,inactive,inactive,inactive,inactive,–,inactive,–,inactive,inactive,inactive,inactive,inactive,inactive,inactive,inactive,–
Cc1cc(C)n(CO)n1,inactive,inactive,–,inactive,inactive,inactive,inactive,inactive,inactive,–,–,inactive,inactive,–,inactive,inactive,inactive,inactive,–
CCCCOC(=O)CC#N,inactive,32.1 µM (active),–,inactive,inactive,inactive,inactive,inactive,inactive,inactive,inactive,inactive,inactive,inactive,inactive,–,inactive,inactive,–
CC(=O)Nc1ccn(C2COC(COC(=O)c3ccccc3)O2)c(=O)n1 (configuration not stated),inactive,inactive,inactive,–,–,inactive,inactive,inactive,inactive,–,inactive,inactive,inactive,inactive,–,inactive,inactive,inactive,–
CC1(C)[C@@H]2CC[C@]3(C2)[C@@H]1C(=O)CCC3(C)C,inactive,inactive,inactive,–,inactive,inactive,inactive,inactive,inactive,–,inactive,27.3 µM (active),inactive,inactive,inactive,–,–,inactive,inactive
CNc1ccccc1,inactive,inactive,–,–,inactive,–,–,inactive,inactive,–,inactive,inactive,inactive,inactive,inactive,–,inactive,inactive,–
Nc1ccc(-c2ccc(F)cc2)cc1,inactive,inactive,–,inactive,inactive,inactive,inactive,inactive,inactive,6.11 µM (active),inactive,inactive,inactive,inactive,inactive,inactive,–,inactive,–
O=S(=O)(O)c1cc(Cl)c(Cl)cc1Cl,inactive,inactive,–,–,inactive,inactive,inactive,inactive,inactive,–,30.6 µM (active),30.6 µM (active),inactive,inactive,–,inactive,–,inactive,inactive
